Assay results reported in publication PMC5540273 (PLoS ONE, 2017).

Columns and labels:
Conditions in all cases: concentration: 1 μM, replicates: in singlicate; n = 1
[1] = system: TYK2(JH2domain-pseudokinase)
TYRO3 = system: TYRO3
ULK1 = system: ULK1
ULK2 = system: ULK2
ULK3 = system: ULK3
VEGFR2 = system: T1, VEGFR2
T1 construct: gene KDR

VPS34 = system: T2, VPS34
T2 construct: gene PIK3C3

VRK2 = system: VRK2
WEE1 = system: WEE1
WEE2 = system: WEE2
WNK1 = system: WNK1
WNK2 = system: WNK2
WNK3 = system: WNK3
WNK4 = system: WNK4
YANK1 = system: T3, YANK1
T3 construct: gene STK32A

YANK2 = system: T4, YANK2
T4 construct: gene STK32B

YANK3 = system: T5, YANK3
T5 construct: gene STK32C

YES = system: T6, YES
T6 construct: gene YES1

YSK1 = system: T7, YSK1
T7 construct: gene STK25

YSK4 = system: T8, YSK4
T8 construct: gene MAP3K19
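Further: KINOMEscan kinase panel screen.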

Row | SMILES | %Inh [1] | %Inh (TYRO3) | %Inh (ULK1) | %Inh (ULK2) | %Inh (ULK3) | %Inh (VEGFR2) | %Inh (VPS34) | %Inh (VRK2) | %Inh (WEE1) | %Inh (WEE2) | %Inh (WNK1) | %Inh (WNK2) | %Inh (WNK3) | %Inh (WNK4) | %Inh (YANK1) | %Inh (YANK2) | %Inh (YANK3) | %Inh (YES) | %Inh (YSK1) | %Inh (YSK4)
1 | CNC(=O)c1ccccc1Nc1nc(Nc2ccc(N3CCOCC3)cc2)ncc1Cl.Cl [GSK1576028] | 99.7% | 85% | 99.6% | 81% | 99.8% | 90% | 0% | 21% | 99.7% | 100% | 12% | 5% | 39% | 0% | 58% | 30% | 24% | 98.7% | 68% | 99.9%
2 | Cc1ccc(C(=O)Nc2ccc(Nc3ccnc4cc(-c5nccs5)ccc34)cc2O)cc1.Cl [GW494702] | 15% | 19% | 4% | 0% | 3% | 2% | 18% | 28% | 0% | 0% | 6% | 41% | 38% | 39% | 9% | 0% | 11% | 33% | 0% | 30%
3 | CN1CCN(CCCNc2nccc(-c3c(-c4ccc(F)cc4)nn4cc(C(F)(F)F)ccc34)n2)CC1 [GW621581] | 12% | 0% | 20% | 0% | 8% | 0% | 8% | 0% | 0% | 0% | 3% | 13% | 0% | 0% | 0% | 8% | 0% | 1% | 0% | 9%
4 | CN(c1ccc(NC(=O)Nc2cc(C(F)(F)F)ccc2F)cc1)c1ccnc(Nc2ccc(S(N)(=O)=O)cc2)n1 [GW809893] | 12% | 77% | 17% | 3% | 76% | 88% | 4% | 0% | 0% | 11% | 6% | 0% | 0% | 0% | 17% | 0% | 17% | 80% | 100% | 99.1%
5 | CCc1ccc(-c2ccc3c(c2)-c2c(cnn2C)S(=O)(=O)N3C)cc1 | 0% | 5% | 0% | 0% | 0% | 14% | 45% | 7% | 0% | 0% | 0% | 5% | 0% | 0% | 1% | 0% | 0% | 0% | 7% | 7%
6 | NCCCC(NC(=O)c1cc(Br)c(-c2ccnc3[nH]ccc23)s1)c1ccccc1.O=C(O)C(F)(F)F.O=C(O)C(F)(F)F (stereo not drawn) [GSK1287544] | 6% | 0% | 54% | 0% | 13% | 3% | 28% | 0% | 2% | 4% | 30% | 0% | 11% | 8% | 0% | 0% | 0% | 0% | 0% | 95.2%
7 | Cc1cccc(NC(=O)Nc2ccc(Oc3ncnc4ccn(C)c34)cc2)c1 | 0% | 0% | 0% | 0% | 2% | 99.7% | 0% | 0% | 0% | 0% | 0% | 0% | 0% | 0% | 0% | 0% | 31% | 0% | 0% | 97.1%
8 | O=C(O)C(F)(F)F.O=C(O)C(F)(F)F.O=c1[nH]ccc2nc(N[C@@H]3CCCNC3)nc(Nc3ccc(S(=O)(=O)N4CCOCC4)cc3)c12 [GSK2177277] | 93.2% | 15% | 100% | 88% | 99.9% | 74% | 91.5% | 77% | 66% | 13% | 0% | 29% | 13% | 0% | 96.6% | 89% | 74% | 75% | 94.2% | 99.7%
9 | Cl.NC(=O)c1cccc(Nc2nccc(Nc3ccc(Oc4c(Cl)cccc4Cl)c(Cl)c3)n2)c1 [GW659009] | 0% | 0% | 35% | 0% | 4% | 0% | 0% | 2% | 0% | 0% | 3% | 0% | 12% | 0% | 4% | 0% | 5% | 39% | 0% | 3%
